The source made the active and inactive calls. How the source made its calls: active means hit-call score of the fitted dose curve at least 0.9, where 1 is the maximum; inactive means score below 0.9.

Read-out in this test: CFLAR gene, CFLAR (gene 8837)
Nature of the test: LTEA_HepaRG_CFLAR: Life Technologies and Expression Analysis (LTEA) Assay for CFLAR gene using HepaRG (AID 2283455). The conditions noted are these: mRNA level, 48 h; actives raise or lower the signal. On the procedure: LTEA_HepaRG is a cell based, multiplexed-readout assay that uses HepaRG, a human liver cell line, with measurements taken at 48 hours after chemical dosing on a 96-well plate.LTEA_HepaRG_CFLAR is one of 102 assay component(s) measured in the LTEA HepaRG cell culture assay. It is a marker of Cell proliferation, survival, death.Data from the assay component LTEA_HepaRG_CFLAR was analyzed into 1 endpoint. This assay endpoint, LTEA_HepaRG_CFLAR, was analyzed with bidirectional fitting relative to DMSO as the negative control and baseline of activity. Using a type of inducible reporter, measures of mRNA induction for gain or loss-of-signal activity can be used to understand regulation of transcription factor activity. To generalize the intended target to other relatable targets, this assay endpoint is annotated to the cell cycle intended target family, where the subfamily is Cell proliferation, survival, death.
A total of 1060 chemcials from the ToxCast library were tested in eight-point concentration-response experiments. Cell culture and cytotoxicity assays were conducted at Thermo Fisher Scientific's Custom Services facility (Madison, WI). A single lot of human HepaRG cells (Thermo Fisher Scientific, Frederick, MD) was used for the cell culture experiments. 96-well format collagen type I coated plates of human HepaRG cells were prepared using established methods. Briefly, cryopreserved HepaRG cells were thawed, plated at a density of approximately 100,000 cells/well in HepaRG Thaw, Plate, and General Purpose media (HPRG770, Thermo Fisher Scientific), and incubated for 48 hours. 0.5% DMSO was selected as vehicle control to balance the requisite need of DMSO in HepaRG cultures to maintain differentiation (for example, baseline metabolism, proportions of hepatocytes vs. cholangiocytes), while enabling further hepatic receptor pathway activation (for example, PXR and CAR) in response to chemical exposure. 48 hours after plating, the culture medium was replaced with HepaRG Serum-Free Incudtion Media. Cells were exposed to each test chemical in duplicate and maintained in CO2 incubators for another 48 hours. Chemical plates were thawed to room temperature and 200x concentrations of treatment groups were prepared. 8-point conentration-reponse curves were made with the highest exposure at 100 uM, followed by half-log dilutions, all in 0.5% DMSO. Each test plate contained variouse controls, induction positive controls (1mM phenobarbital), cytotoxicity positive controls ([…] aflatoxin B1), vehicle controls (0.5% DMSO), and total lysis controls (0.5% DMSO). Cell morphology images were taken using an Essen IncuCyte FLR automated microscope, with six 96-well plates imaged in about 24 minutes. Images were captured and exported and JPEG files. Spent culture media was transfered to black-well plates for the LDH assay, and remaining media was sorted at -80 C for later use. Cells were treated with RLT buffer and frozen until shipped for gene expression analysis. Total RNA was isolated from the cell suspension in 75 uL of Buffer RLT (Qiagen, Germantown, MD 20874) by Quintiles/Expression Analysis (Durham, NC) using a custom isolation procedure. Total RNA from each plate well was transferred to a preamplification plate. Fluidigm's 96.96 Dynamic ArrayTM (Fluidigm, Amsterdam, the Netherlands) technology was used for gene expression analyses by quantitative reverse transcription polymerase chain reaction (qRT-PCR, performed by Quintiles/Expression Analysis, Durham, NC)89. Standard TaqManTM Assays (Applied Biosystems/ThermoFisher Scientific, Foster City, CA) were used to assess the expression of 93 genes selected based on their selectivity and sensitivity to important hepatic receptors known to be modulated by environmental chemicals; importance in human hepatocyte functionality; and hepatotoxicity. […]
Consider `CCC1(c2ccccc2)C(=O)N=C(O)NC1=O` (stereo not given), for which the outcome was inactive.
For `CCOC(=O)c1ccccc1C(=O)OCC` the value was “inactive”; for `c1nc[nH]n1`, “inactive”; for `CC(Cc1ccc(OCC(=O)O)cc1)NCC(O)c1csc(C(F)(F)F)n1` (stereo not given), “inactive”.
The same measure for `CCOS(=O)(=O)OCC`: “inactive”.
With `CCNc1nc(Cl)nc(NC(C)(C)C)n1`, the result was inactive.
The same measure for `CCOP(=S)(Oc1ccc([N+](=O)[O-])cc1)c1ccccc1` (stereo not given): “inactive”; for `CCOP(=S)(OCC)SCSCC`: “inactive”; for `c1ccc2c(c1)Nc1ccccc1S2`: “inactive”.
The same measure for `[N-]=[N+]=[N-]`: “inactive”.
For `O=P(Oc1ccccc1)(Oc1ccccc1)Oc1ccccc1` the value was “inactive”.
In the case of `CC(Cl)(Cl)C(=O)O`, the call was inactive.
For `CCCN(CCC)c1c([N+](=O)[O-])cc(C(C)C)cc1[N+](=O)[O-]` the value was “inactive”.
The same measure for `O=P1(N(CCCl)CCCl)NCCCO1` (stereo not given): “inactive”; for `c1cc2c3c(cccc3c1)CC2`: “inactive”.
The same measure for `O=C(O)C1C(C(=O)O)C2(Cl)C(Cl)=C(Cl)C1(Cl)C2(Cl)Cl` (stereo not given): “inactive”; for `ClC(Cl)c1ccccc1`: “inactive”; for `Cc1ccc(O)cc1C`: “inactive”.
As to `Cc1cccc(N)c1`, the compound was classed as inactive.
Regarding `ClC(Cl)(Cl)c1ccccc1`, the call was inactive.
As for `CCC(C)(C)c1ccc(O)cc1`, the call was inactive.
The same measure for `O=[N+]([O-])c1ccc(Cl)c(Cl)c1`: “inactive”; for `CC(C)(C)c1ccc(O)cc1`: “inactive”.
The same measure for `Cc1ccc([N+](=O)[O-])cc1C`: “inactive”; for `CC(C)(C)OOC(C)(C)C`: “inactive”.
For `OCC1CO1` (stereo not given) the value was “inactive”.
Consider `CCCCCCCc1ccc(O)cc1`, for which the compound was classed as inactive.
For the compound `c1ccc(OP(Oc2ccccc2)Oc2ccccc2)cc1`, the compound was called inactive.
Turning to `O=C(O)C(Cl)Cl`, the call was inactive.
The same measure for `Nc1ccc2ccccc2c1`: “inactive”; for `CSC(C)(C)C=NO`: “inactive”.
The same measure for `Cc1ccc(N)cc1N`: “inactive”.
In the case of `O=[N+]([O-])c1ccccc1`, the compound was classed as inactive.
The same measure for `CCCCc1ccccc1`: “inactive”; for `CCCCN(CCCC)N=O`: “inactive”.
For `COCCOCCO` the value was “inactive”; for `CCOc1ccc(C(C)(C)COCc2cccc(Oc3ccccc3)c2)cc1`, “inactive”; for `CN(C)C(=O)Cl`, “inactive”.
For `CCN(CC)c1ccccc1` the value was “inactive”.
Consider `ClC1=C(Cl)C2(Cl)C3C(Cl)C(Cl)CC3C1(Cl)C2(Cl)Cl` (stereo not given), for which the outcome was inactive.

The values above are taken from PubChem BioAssay (EPA / NIEHS).
